HT1080NT lethal – kills 2HG-producing HT-1080-NT fibrosarcoma cells. HT-1080-NT fibrosarcoma viability, CellTiter-Glo ATP luminescence, 48 h. 360,000 tested, 1.6% active. Potency, µM (series often up to 46.1 µM), for inactives: at the highest dose activity, negative = less viability, hits mostly cytotoxic;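 note: NT is the 2HG producing partner of a matched IDH1 knockdown line; potency is the fitted concentration of half-maximal effect; 0% = DMSO-treated cells and -100% = media-only wells without cells; nearly all actives have a fitted effect of over 55% in size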
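Compounds were tested in concentration-response format on HT-1080-NT cells for 48 hours at 37 degrees C. Cell viability came from CellTiter-Glo luminescence; curves were classified by r2, response magnitude and activity.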
TDP1 cell noCPT – qHTS for Inhibitors of human tyrosyl-DNA phosphodiesterase 1 (TDP1): qHTS in cells in absence of CPT. DT40 Tdp1-/- hTDP1 cells, no CPT, ATP luminescence, 48 h. Potency, µM (doses to about 46.2 µM), inactives show top-dose activity change, negative = growth inhibition, actives largely listed as inhibitors. 420,000 tested, 15% active. AID 686978, 2013; note: potency is the fitted concentration of half-maximal effect; nearly all actives have a fitted effect of over 55% in size
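Growth of hTDP1-complemented DT40 Tdp1-knockout cells is measured by ATP luminescence after at least 48 hr compound exposure at 37 °C, with DMSO substituting for the 20 nM CPT used in the parallel screen.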
HT1080 IDH1KD tx – toxicity to HT-1080 IDH1 knockdown cells (counter line); Potency, µM (titrated, usually from 46.1 µM), without a hit: at the top dose activity, negative = toxicity, most hits filed as cytotoxic; HT-1080 IDH1 knockdown viability, ATP luminescence, 48 h; 360,000 tested, 2% active;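 note: potency is the fitted concentration of half-maximal effect; 0% = DMSO wells and -100% = cell-free medium wells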
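In this qHTS, HT-1080 cells depleted of IDH1 are exposed for 48 h at 37 °C to compound titrations. Toxicity is scored from CellTiter-Glo luminescence, with DMSO as full viability and medium alone as none.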
IL-1B inflam inh – blocks inflammasome-driven IL-1 beta release; 360,000 tested, 4.7% active; activity change, % at 57.5 µM; THP-1 LPS/ATP IL-1B secretion, AlphaLISA, 16 h; stronger effect = lower value; in the data active = activity change below about -50%; inconclusive = mostly about -30% to -49%
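Secreted IL-1B measured by AlphaLISA bead assay after 16 h compound exposure of THP-1 cells; compounds (final up to 57.5 uM) added 1 h before LPS (250 ng/mL) and ATP (1.25 mM) stimulation; lower signal means less secretion.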
TDP1 cell CPT – DT40-hTDP1 cell growth loss with CPT; Potency, µM (top dose mostly 46.2 µM), inactives show at the top dose activity change, negative = growth inhibition, hits mostly inhibitors; 420,000 tested, 12% active; chicken DT40 Tdp1-/-;hTDP1 cells + 20 nM CPT, ATP luminescence, 48 h; note: potency is the fitted concentration of half-maximal effect; nearly all actives have a fitted effect of over 55% in size
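Chicken DT40 Tdp1-/- cells complemented with human TDP1, 400 cells/well, exposed to compounds plus 20 nM camptothecin for at least 48 h at 37 C; viability read as ATP content by CellTiter-Glo luminescence.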
The depositor's hits bear a star; u = inconclusive; x = no result given; [ ] = remark or other dose. Rows were chosen to be rich in hits. Some 19% of all compounds tested hit in one or more screens of this group. Unless noted, calls come from the whole dose curve; as a rule, active = well fitted curve in the direction sought with a large enough effect; inconclusive = small, poorly fitted or top-dose-only effect, or another doubt; inactive = no such curve, though single readings can be large; an effect the other way counts as inactive or inconclusive. Unless noted, % is set by controls: 0 for no effect and ±100 for the full control effect.

SMILES | HT1080NT lethal | TDP1 cell noCPT | HT1080 IDH1KD tx | IL-1B inflam inh | TDP1 cell CPT
CCOC(=O)c1ccc(-n2c(CCC(=O)O)ccc2-c2cccs2)cc1 | -11% | u | u | -70* | -19%
COC(=O)CCNC(=O)Cn1cnc2sc3c(c2c1=O)CCCC3 | 12% | -13% | 2% | 32 | 6%
CCc1cc2c(NCC3CCCO3)nc(C)nc2s1 (centres undefined) | -14% | u | -1% | 4 | 13µM*
O=C(Nc1ccn(CCCN2CCN(c3ccccc3)CC2)c(=O)n1)OCc1ccccc1 | -23% | 15µM* | -1% | -23 | u
COc1cccc(OCC(O)CN2CCc3ccccc3C2)c1 (centres undefined) | -3% | -26% | -4% | 0 | u
Cc1ccc(Cl)cc1N1CCN(C(=O)c2cc3c(=O)n(C)c4ccccc4c3n2C)CC1 | 2% | 16µM* | 5% | 56 | 18µM*
Cc1ccc(S(=O)(=O)ON2C(=O)c3ccccc3C2=O)c(C)c1 | u | 1µM* | u | -78* | 0.82µM*
COc1ccc(NC(=O)CCn2c(=O)c3cccn3c3cccnc32)cc1Cl | x | -24% | x | x | 0%
COc1ccc(OC)c(/C=C/c2ccccc2)c1 | x | -1% | x | x | -25%
Cc1nc2c(OCc3ccc(C#N)cc3)cccn2c1N(C)Cc1cccs1 | -27% | u | -23% | u | u
CN(C(=O)c1ccccc1C(=O)OCC(=O)Nc1ccc(OC(F)F)cc1)c1ccccc1 | -1% | u | 5% | 9 | u
CCOc1ccc(C(=O)NC(=S)Nc2ccccc2N2CCOCC2)cc1Br | -2% | 16µM* | 0% | -14 | u
COc1ccccc1CCNC(=O)CCSc1nc(-c2ccco2)cc(C(F)(F)F)n1 | -6% | u | -26% | -13 | 23µM*
CCCCN(CC)C(=O)Cc1ccccc1OC | -4% | u | -4% | u | -26%
COc1ccc(CN(Cc2cccnc2)S(=O)(=O)c2ccc(-n3cnnn3)c(C)c2)cc1OC | -25% | u | 7%[9.24 µM] | u | u
CC(=O)N(C(C)=O)c1ncn(C)c1S(=O)(=O)Nc1ccccc1 | -2% | 5% | 8% | 14 | 2%
CCOC(=O)N1CCN(S(=O)(=O)c2ccc(C(=O)NNc3nc4ccc(Cl)cc4s3)cc2)CC1 | u | 21µM* | u | 110 | 21µM*
Cc1ccc(S(=O)(=O)NN=C2CCc3ccccc32)cc1 | -2% | u | -10% | 14 | -20%
COC(=O)c1c(NC(=O)CN2C(=O)NC3(CCC(C)CC3)C2=O)sc2c1CCC2 (centres undefined) | -2% | 16µM* | -3% | 16 | 15µM*
Clc1cccc(Nc2nc(-c3ccncc3)nc3ccccc23)c1 | -29% | u | -24% | -7 | -14%
O=C(Oc1c(Cl)cc(Cl)c2cccnc12)c1cccc([N+](=O)[O-])c1 | u | 3.3µM* | u | 46 | 2.9µM*
O=C1c2ccccc2N(Cc2ccc(Cl)cc2)C2=NCCN12 | 16% | -4% | 7% | -4 | -26%
O=C(Nc1ccc(OC(F)(F)F)cc1)c1cc(S(=O)(=O)N2CCCCC2)ccc1N1CCOCC1 | -15% | u | -11% | -14 | u
COc1ccccc1-c1nnc(SCC(=O)NCc2c(C)c(Cl)cc(C(C)C)c2O)o1 | u | u | 16µM* | -12 | 29µM*
CCOC(=O)C1=C(C)N=c2s/c(=C\c3cc(OC)c(OC)c(OC)c3)c(=O)n2C1/C=C/c1ccccc1 (centres undefined) | -3% | u | -2% | 2 | -3%
CC1(C(=O)Nc2cccc3ncccc23)CCN1C(=O)Cc1ccc(-c2ccccc2)cc1 (centres undefined) | u | 16µM* | u | -10 | 23µM*
CN1CCN(C(=O)CCN2C(=O)/C(=C/c3ccccc3Cl)SC2=S)CC1 | u | 12µM* | u | -97* | 16µM*
COc1ccc(-c2c(C)nn(-c3ccccc3)c2N)cc1 | 1% | -18% | u | 12 | -28%
